Results with a measured potency or affinity are listed apart. Inconclusive results are not listed. A number with no mark means an inactive call. The rule behind the calls is not given here.

The values that follow come from PubChem BioAssay AID588525 (Broad Institute, 2011).

The target in the experiment is DNA topoisomerase I (Yersinia pestis CO92) (UniProt A0A2S9PM60). As to the kind of experiment: Y. pestis Topo-I inhibitors, cleavage product readout, dose response, biochemical, Y. pestis CO92, cherry-pick (AID 588525). As to conditions: purified Y. pestis Topo-I, plate reader; series mostly up to 38 µM; activity (cleavage complex accumulation): at the top concentration.
Sequence of DNA topoisomerase I (Yersinia pestis CO92) (A0A2S9PM60 1-871): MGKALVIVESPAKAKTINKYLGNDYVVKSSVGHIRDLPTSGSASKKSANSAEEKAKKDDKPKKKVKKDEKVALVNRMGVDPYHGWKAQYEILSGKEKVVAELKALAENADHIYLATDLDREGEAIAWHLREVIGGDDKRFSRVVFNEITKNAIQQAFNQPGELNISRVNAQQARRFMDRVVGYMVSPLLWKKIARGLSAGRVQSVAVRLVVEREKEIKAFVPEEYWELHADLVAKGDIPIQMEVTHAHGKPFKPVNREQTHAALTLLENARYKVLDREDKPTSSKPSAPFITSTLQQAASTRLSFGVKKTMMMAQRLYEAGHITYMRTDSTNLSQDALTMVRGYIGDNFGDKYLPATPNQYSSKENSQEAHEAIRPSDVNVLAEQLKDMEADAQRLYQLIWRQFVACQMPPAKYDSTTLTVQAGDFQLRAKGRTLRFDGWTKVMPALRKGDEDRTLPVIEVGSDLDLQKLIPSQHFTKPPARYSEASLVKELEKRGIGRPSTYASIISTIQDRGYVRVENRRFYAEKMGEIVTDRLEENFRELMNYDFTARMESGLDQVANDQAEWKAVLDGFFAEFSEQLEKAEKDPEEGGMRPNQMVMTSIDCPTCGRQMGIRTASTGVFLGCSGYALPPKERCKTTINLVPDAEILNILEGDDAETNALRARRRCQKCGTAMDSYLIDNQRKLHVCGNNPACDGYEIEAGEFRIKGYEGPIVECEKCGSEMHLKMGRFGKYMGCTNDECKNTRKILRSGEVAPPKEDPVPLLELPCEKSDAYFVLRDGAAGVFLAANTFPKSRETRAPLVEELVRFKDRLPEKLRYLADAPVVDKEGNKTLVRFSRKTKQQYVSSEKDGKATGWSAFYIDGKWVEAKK
For `O=C(Cc1ccccc1)CC(CC(=O)c1ccccc1)c1ccccc1` (stereo not drawn), the “activity (cleavage complex accumulation)” value was 40.3%.

In the case of `CC(C)OC(=O)C(C)(C)Oc1ccc(C(=O)c2ccc(Cl)cc2)cc1`, the “activity (cleavage complex accumulation)” value is 20.1%.

In the case of `COc1ccc(C2CC(c3ccccc3)=NN2C(=O)COC(=O)c2cccc(S(=O)(=O)N3CCOCC3)c2)cc1` (stereo not drawn), the “activity (cleavage complex accumulation)” value was 40.6% [at 10 µM].

For `O=C(COC(=O)CCC1CCCC1)Nc1ccccc1Sc1ccccc1`, the “activity (cleavage complex accumulation)” value is 34.9%.

On to `C#CCN(C[C@@H](CC(C)C)NC(=O)OC(C)(C)C)S(=O)(=O)c1ccc(Br)cc1F`, for which the “activity (cleavage complex accumulation)” value is 15.2%.

On to `CCCCOC(=O)Nc1nnc(/C=C/c2ccc(OC)cc2)s1`, for which the “activity (cleavage complex accumulation)” value is 33.7%.

As for `Cc1ccccc1OCC(=O)Nc1ccccc1N1CCCCC1`, the “activity (cleavage complex accumulation)” value was 37%.

Regarding `CC(=O)c1ccccc1OCc1ccc(C(=O)c2ccccc2)cc1`, the “activity (cleavage complex accumulation)” value is 36.3%.

For `Cc1ccc2c(Cl)c(C)c(N3CCCCC3)nc2n1`, the “activity (cleavage complex accumulation)” value was 24.9% [at 10 µM].

As to `Cc1ccc(CSc2nc3c(c(N(C)C)n2)CCCC3)cc1`, the “activity (cleavage complex accumulation)” value was 9.99%.

As to `O=C(OCc1ccccc1)N1CCC2CC1c1c(Cl)cccc12` (stereo not drawn), the “activity (cleavage complex accumulation)” value is 34.9%.

Take `Cc1cc(NC(=O)C(C)SCC(=O)N(C)CC(=O)Nc2ccc(F)cc2)no1` (stereo not drawn): the “activity (cleavage complex accumulation)” value is 16.3%.

Turning to `CCCCN1CC(COCc2ccccc2)Oc2cccc(F)c2S1(=O)=O` (stereo not drawn), the “activity (cleavage complex accumulation)” value is 28.1%.

With `CCCCn1c(C)cc(C)c(S(=O)(=O)c2ccccc2C)c1=O`, the “activity (cleavage complex accumulation)” value is 30.2% [at 19.5 µM].

As to `COc1ccccc1C(=O)NCCC(=O)N1CC=C(c2ccccc2)CC1`, the “activity (cleavage complex accumulation)” value is 25.7%.

Consider `C[C@H]1CCC(=O)N([C@H](CSc2ccccc2)Cc2ccccc2)CC1`, for which the “activity (cleavage complex accumulation)” value is 12%.

Take `CC1CCN(c2oc(Cc3cccc4ccccc34)nc2C#N)CC1`: the “activity (cleavage complex accumulation)” value was 22.8%.

Take `O=C(NCC1(c2ccccc2)CCCC1)C1(c2ccccc2)CCCC1`: the “activity (cleavage complex accumulation)” value is 18.5%.
